HTT ATP protect: qHTS Multiplex Assay to Identify Dual Action Probes in a Cell Model of Huntington: Cytoprotection (ATP) | AID 1471, 2008 | Potency, µM (doses to about 56.4 µM), without a hit: cytoprotection (ATP increase), most hits filed as activators | 230,000 compounds, 0.14% hits | PC12 HTT-Q103 induced, cytoprotection, ATP luminescence, 40 h; note: potency is the fitted concentration of half-maximal effect; % of control where 0% means no effect; nearly all actives have a fitted effect of over 45% in size
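Compounds were screened for protection of PC12 cells against cell death after tebufenozide induction (100 nM final) of mutant Huntingtin exon 1 (Q103) fused to GFP.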
CBFb-RUNX1 inh: qHTS Assay for Compounds Blocking the Interaction Between CBF-beta and RUNX1 for the Treatment of Acute Myeloid Leukemia. Runt-related transcription factor 1 (Homo sapiens) + Core-binding factor subunit beta …. AlphaScreen CBFb-His/RUNX1-biotin binding, biochemical. Potency, µM (highest dose often 59.8 µM), for inactives: at the highest dose activity, negative = inhibition, hits mostly inhibitors. 230,000 tested, under 10 active; note: % of control where 0% means no effect
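Room-temperature protein-protein interaction test with 30 nM each of His-tagged CBF-beta and biotinylated RUNX1, 15 min with compound, then 90 min with nickel plus streptavidin beads. Signal read in AlphaScreen mode.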
ALDH1A1 block: qHTS Assay for Inhibitors of Aldehyde Dehydrogenase 1 (ALDH1A1); 220,000 compounds, 7.3% hits; Aldehyde dehydrogenase 1A1 (Homo sapiens), P00352; Purified ALDH1A1, NADH fluorescence, propionaldehyde substrate; Potency, µM (doses to about 75.3 µM), without a hit: at the highest dose activity, negative = inhibition, most hits filed as inhibitors; active = well fitted inhibition curve with a large enough effect, not every such curve was filed as active; inconclusive = small, poorly fitted or top-dose-only effect, or another doubt; inactive = no such curve, though single readings can be large or run the other way;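 note: potency is the fitted concentration of half-maximal effect; plate controls were no enzyme wells and a reference inhibitor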
HPGD inh: qHTS Assay for Inhibitors of HPGD (15-Hydroxyprostaglandin Dehydrogenase) | 15-hydroxyprostaglandin dehydrogenase [NAD(+)] (Homo sapiens), P15428 | purified HPGD, NADH fluorescence kinetic, PGE2 substrate | Potency, µM, for the others: at the top dose activity change, negative = inhibition, actives largely listed as inhibitors | 150,000 compounds, 4.3% hits | AID 894, 2007; active = well fitted inhibition curve with a large enough effect, not every such curve was filed as active; inconclusive = small, poorly fitted or top-dose-only effect, or another doubt; inactive = no such curve, though single readings can be large or run the other way; note: potency is the fitted concentration of half-maximal effect; % is set by controls: 0 for no effect and ±100 for the full control effect
Target sequence (P15428 whole entry, looked up): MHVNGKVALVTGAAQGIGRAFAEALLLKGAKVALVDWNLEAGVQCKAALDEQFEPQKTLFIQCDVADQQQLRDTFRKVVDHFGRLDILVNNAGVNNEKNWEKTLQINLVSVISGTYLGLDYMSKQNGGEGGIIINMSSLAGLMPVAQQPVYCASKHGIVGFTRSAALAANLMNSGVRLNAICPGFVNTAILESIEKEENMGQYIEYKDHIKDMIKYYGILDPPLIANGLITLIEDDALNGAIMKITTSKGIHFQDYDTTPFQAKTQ
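20 nM HPGD preincubated 15 min at room temperature with compound in 50 mM Tris-HCl pH 8, 0.01% Tween 20. Started with 1 mM NAD+ and 30 uM prostaglandin E2; NADH fluorescence (360/450 nm) read 5 times over 30-s intervals, last minus first.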
KDM4E inh: qHTS Assay for Inhibitors of Human Jumonji Domain Containing 2E (JMJD2E); Lysine-specific demethylase 4E (Homo sapiens), B2RXH2; JMJD2E catalytic domain, FDH-coupled NADH fluorescence (FDH is formaldehyde dehydrogenase); 230,000 compounds, 1.6% hits; Potency, µM (highest dose often 57.1 µM), without a hit: top-dose activity change, negative = inhibition, usual class: inhibitors; AID 2147, 2009; active = well fitted inhibition curve with a large enough effect, not every such curve was filed as active; inconclusive = small, poorly fitted or top-dose-only effect, or another doubt; inactive = no such curve, though single readings can be large or run the other way;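 note: potency is the fitted concentration of half-maximal effect; 0% = wells with enzyme and -100% = buffer wells without enzyme; nearly all actives have a fitted effect of over 50% in size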
HTT aggregate: qHTS Multiplex Assay to Identify Dual Action Probes in a Cell Model of Huntington: Aggregate Formation (GFP) | Potency, µM (titrated, usually from 46.1 µM), for inactives: top-dose activity change, negative = inhibition, hits mostly inhibitors | 220,000 compounds, 1.1% hits | PC12 HttQ103-GFP aggregates, Acumen cytometry, 40 h | AID 1688, 2009; note: potency is the fitted concentration of half-maximal effect; % is set by controls: 0 for no effect and ±100 for the full control effect; nearly all actives have a fitted effect of over 60% in size
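Read-out: GFP aggregate count by laser scanning cytometer (488 nm excitation, 500-530 nm emission, 1–25 µm objects >6 SD above background). Cells: PC12, inducible HTTex1-Q103-GFP, 100 nM tebufenozide; compounds titrated.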
* = called active by the depositor; ? = inconclusive; . = not tested or not shown; [ ] = dose if it differs, or a comment. A selection: hits, their analogues and other compounds. The true share with any hit is near 9.8%. Unless noted, calls come from the whole dose curve; as a rule, active = well fitted curve in the direction sought with a large enough effect; inconclusive = small, poorly fitted or top-dose-only effect, or another doubt; inactive = no such curve, though single readings can be large; an effect the other way counts as inactive or inconclusive.

SMILES	HTT ATP protect	CBFb-RUNX1 inh	ALDH1A1 block	HPGD inh	KDM4E inh	HTT aggregate
CC(C)=CCC/C(C)=C/CO/N=C1/C[C@@H](O)[C@@H](O)[C@@H]2[C@@H]3C(=O)N(C4CCCCC4)C(=O)[C@H]3CC[C@H]12	-5%[10 µM]	8%[13.1 µM]	-2%[13.5 µM]	.	.	.
CC1CN(C2CCN(S(=O)(=O)c3ccccc3)CC2)CC(C)O1 (centres undefined)	-3%[10 µM]	-1%	?	-11%	4%	-12%
CCC1C(=O)CC(c2ccc([N+](=O)[O-])cc2)NC1c1ccc([N+](=O)[O-])cc1 (centres undefined)	9%[10 µM]	6%	?	.	-7%	4%[9.22 µM]
CN(c1cccc(NS(=O)(=O)c2cccc([N+](=O)[O-])c2)c1)S(C)(=O)=O	-23%[1.9 µM]	-2%	?	.	5%	2%[9.22 µM]
CCN(CC)c1ccc2cc(C(=O)Nc3ccccn3)c(=O)oc2c1	-19%[10 µM]	?	?	-29%	4.5µM*	11%
COc1ccc(C2C(C(=O)OC3CCCCC3)=C(C)Nc3nnnn32)c(OC)c1OC (centres undefined)	.	-10%	-2%	-11%	-1%	19%
S=C(c1ccc(-c2ccc(Cl)cc2Cl)o1)N1CCCCC1	10%[10 µM]	-21%	14µM*	?	0%	-28%
COc1cccc(-c2nnc(NC(=O)c3ccc(S(=O)(=O)N4CC(C)OC(C)C4)cc3)o2)c1 (centres undefined)	-33%[10 µM]	1%	8%	-23%	?	4µM*
O=C1CC(N2CCN(S(=O)(=O)c3ccccc3)CC2)C(=O)N1c1ccccc1 (centres undefined)	23%[10 µM]	5%	.	.	7%	-6%[9.22 µM]
Cc1ccc(S(=O)(=O)C/N=C(/NC(=S)N(c2ccccc2)c2ccccc2)c2ccccc2)cc1	-13%	?	14µM*	32µM*	-22%	11%
CCCc1cc2c(c(=O)o1)C(O)C1OC1C2=O (centres undefined)	-62%[10 µM]	3%[13.1 µM]	4µM*	.	.	.
C[C@]1(c2ccccc2)O[C@@H]2C[C@@H]3[C@@H]4CCC5=CC(=O)C=C[C@@]5(C)[C@]4(F)[C@H](O)C[C@]3(C)[C@@]2(C(=O)CO)O1	-2%[10 µM]	.	12%[13.5 µM]	-3%	.	.
Cc1ccc(-c2noc(C3CCCN(S(=O)(=O)c4ccc(S(=O)(=O)N(C)C)cc4)C3)n2)o1 (centres undefined)	-7%	3%	25µM*	-12%	4%	-14%
COc1ccc(C(=O)N2CCC3(CCN(Cc4nccs4)CC3)CC2)cc1	0%	.	-2%	-7%	.	.
O=C(CN1CCCC1)Nc1ccccc1C(=O)c1ccccc1	5%[10 µM]	6%	14%	.	-4%	-4%[9.22 µM]
Cc1nccc(-c2cccc(NC(=O)c3ccccc3Cl)c2)n1	16%[10 µM]	0%	.	.	3%	10%[9.22 µM]
CCOC(=O)c1c(NC(=O)OC)sc2c1CCC2	0%	11%	-14%	-4%	-6%	-10%
Cc1cccc(C)c1NS(=O)(=O)c1c(C)[nH]c(=O)[nH]c1=O	-7%	3%	10%	-7%	1%	11%
Cc1c(C(=O)O)sc2nc(CSc3nnc(-c4ccc(F)cc4)n3C)[nH]c(=O)c12	-12%	5%	19µM*	.	2%	-9%
CC(c1ccon1)N(C)Cc1cn(Cc2ccccc2)nc1-c1ccc2c(c1)OCO2 (centres undefined)	-74%	7%	2%	.	-10%	14µM*
CC1=C(C(=O)N(C)C)C(c2ccc(N3CCOCC3)cc2)NC(=O)N1 (centres undefined)	-8%	?	-1%	.	-5%	3%
O=C(NCC1CCCO1)c1nc2c(nnn2Cc2ccc(F)cc2)c(=O)[nH]1 (centres undefined)	-18%	2%	1%	14µM*	3%	-11%
C[C@@]1(C(=O)O)NCCc2cc(O)c(O)cc21	2%	.	?	?	?	.
